Laboratory results published in PubChem BioAssay AID2562 (National Center for Advancing Translational Sciences (NCATS), 2010).
Records with an inconclusive call do not appear. Active and inactive are the calls of the source. The call rests on the fitted dose curve; in most records, active means well fitted curve in the direction sought with a large enough effect; inconclusive means small, poorly fitted or top-dose-only effect, or effect the other way, or another doubt; inactive means no such curve, though single readings can be large or run the other way.

Target: Pyruvate kinase PKLR (Homo sapiens) (UniProt P30613)
Assay: Secondary LDH Assay for Activators of Human Reticulocyte Pyruvate Kinase: for Probe SAR
Details: purified hPK-R, LDH-coupled NADH fluorescence kinetic; series mostly up to 58.4 µM
Method in brief: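 Purified hPK-R (10 nM) coupled to LDH (1 uM), with 0.1 mM PEP, 4.0 mM ADP, 0.2 mM NADH in Tris-Cl pH 8.0, KCl, MgCl2. Initial rates came from kinetic NADH fluorescence over 3-6 minutes, normalized to an EC100 activator such as fructose-bis-phosphate.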

Pyruvate kinase PKLR (Homo sapiens), sequence (P30613 whole entry, looked up): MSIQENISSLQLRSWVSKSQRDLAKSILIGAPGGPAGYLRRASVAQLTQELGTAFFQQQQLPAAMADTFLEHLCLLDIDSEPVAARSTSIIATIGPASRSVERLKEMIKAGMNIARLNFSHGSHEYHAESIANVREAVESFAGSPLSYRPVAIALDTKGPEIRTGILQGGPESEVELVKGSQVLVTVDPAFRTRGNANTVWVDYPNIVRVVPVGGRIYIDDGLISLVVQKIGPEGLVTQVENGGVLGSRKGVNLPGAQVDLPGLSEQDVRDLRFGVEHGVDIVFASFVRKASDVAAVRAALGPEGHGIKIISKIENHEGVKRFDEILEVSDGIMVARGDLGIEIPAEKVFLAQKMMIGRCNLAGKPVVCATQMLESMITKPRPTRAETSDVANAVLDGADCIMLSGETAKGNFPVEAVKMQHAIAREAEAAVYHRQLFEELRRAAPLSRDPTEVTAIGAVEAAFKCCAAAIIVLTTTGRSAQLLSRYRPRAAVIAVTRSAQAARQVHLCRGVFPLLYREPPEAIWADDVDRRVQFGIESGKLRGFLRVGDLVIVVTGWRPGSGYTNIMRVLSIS

Potency, inactive:
Cc1cccc(OC2=NS(=O)(=O)c3ccccc32)c1, O=C1c2ccccc2C(=O)N1c1ccc2ccccc2n1, O=C1CCc2cc(S(=O)(=O)Nc3ccccc3-c3ccccc3)ccc2N1, CC(=O)Nc1ccc(S(=O)(=O)Nc2ccc(C)c(C)c2)cc1, CSc1cc2c(s1)c1cnn(Cc3cccc(N)c3)c(=O)c1n2C, O=C1c2ccccc2C(=O)N1c1noc2ccccc12, O=S1(=O)N=C(Oc2ccc(Cl)cc2)c2ccccc21, CC(=O)N1CCCc2cc(S(=O)(=O)Nc3ccc(C)c(C)c3)ccc21, Cc1ccc(C)c(OC2=NS(=O)(=O)c3ccccc32)c1, Cc1ccc(NS(=O)(=O)c2ccc3c(c2)C(Cl)(Cl)C(=O)N3)cc1C, O=C1CCc2cc(S(=O)(=O)Nc3ccccn3)ccc2N1, O=C1c2ccccc2C(=O)N1c1nccs1, Cc1cc2c(s1)c1cnn(Cc3ccccc3F)c(=O)c1n2C, Cc1ccc(NS(=O)(=O)c2ccc3c(c2)oc(=O)n3C)cc1C, Cc1ccc(NS(=O)(=O)c2ccc3c(c2)CC(=O)N3)cc1C, COc1cccc(N2C(=O)c3ccccc3C2=O)c1, CC(=O)Nc1cccc(S(=O)(=O)Nc2ccc(C)c(C)c2)c1, Cc1cc(N2C(=O)c3ccccc3C2=O)no1
